Experiment [1] addresses Albumin (Bos taurus) (UniProt P02769). As to the kind of experiment: compounds binding labelled BSA control protein – biochemical, small-molecule microarray, Alexa647 label, 635/667 nm fluorescence, artefact control for SMM control protein annotation, profiling panel (AID 1118).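 Note: score merges 667 nm emission intensity and signal-to-noise per printed compound spot.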 The note with it: BSA-A647 binding, fluorescence 635 nm, higher = more signal.
The nature of experiment [2]: probe aXIP binding to arrayed compounds – biochemical, NeuroSMM set, 635/667 nm fluorescence, primary screen (AID 1119).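 Note: probe is the protein aXip251-270 applied at 1 µg/mL to compound-printed slides; binding of probe to printed compounds measured as 667 nm fluorescence plus signal to noise.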 The note with it: small-molecule microarray, higher = more signal, called active from +8 up or from −8 down.
Experiment [3] can be described thus: probe aNOTCH3 binding on compound microarray – biochemical, small-molecule microarray, 635/667 nm fluorescence, primary screen (AID 1120).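 Note: probe is a biotin-tagged antibody raised against NOTCH3 rather than NOTCH3 protein; score merges spot fluorescence near 667 nm with spot signal to noise.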 Conditions: higher = more signal.
Experiment [4] is described as follows: probe aNOTCH2 binding on compound microarray – biochemical, small-molecule microarray, 635/667 nm fluorescence, primary screen (AID 1121).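 Note: score merges feature fluorescence read at 667 nm with its signal to noise.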 The note with it: higher = more signal.
Experiment [5] deals with Carbonic anhydrase 2 (Homo sapiens) (UniProt P00918). As to the kind of experiment: compounds binding carbonic anhydrase 2 – biochemical, small-molecule microarray, Alexa647-labelled CAII, profiling panel (AID 1122). Conditions: CAII-A647 binding fluorescence, higher = more signal.
A short description of experiment [6]: COS7 lysate on small-molecule microarray, probe aHis, 635 nm (AID 1123).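 Note: z-score combines 667nm fluorescence intensity with signal-to-noise per printed compound spot.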 The note with it: COS7 cell lysate, fluorescence, higher = more signal.
The nature of experiment [7]: probe aLAP1 signal on lysate-treated microarray – cell lysate, small-molecule microarray, COS7 lysate, primary screen (AID 1124).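 Note: lysate comes from COS7 cells expressing LAP1 and is applied at 0.3 µg/mL; score merges spot fluorescence near 667 nm with signal-to-noise over triplicate slides.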 Conditions: probe aLAP1, fluorescence, higher = more signal.
For experiment [8], the system named is Sam68 (KHDRBS1). As to the kind of experiment: compounds binding KHDRBS1 protein – biochemical, small-molecule microarray, 635 nm fluorescence, primary screen (AID 1125).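 Note: score merges 667 nm channel intensity with signal to noise over triplicate slides.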 Conditions: higher = more signal.
Experiment [9] deals with Chordin-like protein 2 (CHRDL2). As to the kind of experiment: compounds binding chordin-like 2 – biochemical, small-molecule microarray, 635 nm fluorescence, primary screen (AID 1126).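 Note: printed compound slides probed with Chrdl2 protein at 4 µg/mL for 1 h at 4 C; score merges 667 nm emission intensity with signal to noise over three replicate slides.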 Conditions: fluorescence 635 nm, higher = more signal.
The target in experiment [10] is Concanavalin-A (Canavalia ensiformis) (UniProt P02866). The experiment can be described thus: compounds binding concanavalin A lectin – biochemical, small-molecule microarray, Alexa647 label, 635 nm, artefact control for SMM control protein annotation, primary screen (AID 1127).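 Note: z combines 667 nm emission intensity with signal-to-noise across three replicate slides.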 Conditions: ConA-A647 binding fluorescence, higher = more signal.
Experiment [11] can be described thus: compounds binding Alexa647 anti-His antibody – biochemical, small-molecule microarray, 635 nm fluorescence, artefact control for SMM control protein annotation, primary screen (AID 1128).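 Note: score merges feature fluorescence with signal-to-noise for each printed compound spot.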 Conditions: higher = more signal.
In experiment [12] the test system is Human papillomavirus type 1a E7 protein (residues 1-88). The experiment can be described thus: HPV1a E7 small-molecule binders, primary screen, biochemical, small-molecule microarray, residues 1-88, 635 nm (AID 1129). The note with it: small-molecule microarray binding, fluorescence 635 nm; higher = more signal.
The target in experiment [13] is Focal adhesion kinase 1 (Homo sapiens) (UniProt Q05397). The experiment can be described thus: PTK2 protein binding on printed compound slides – biochemical, small-molecule microarray, 635/667 nm fluorescence, BSA, DTT, primary screen (AID 1130).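 Note: composite of spot emission at 667 nm and signal to noise over triplicate slides.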 Conditions: 635 nm fluorescence, higher = more signal.
For experiment [14], the system named is Fibrinogen (Alexa647-labelled). As to the kind of experiment: Alexa647-fibrinogen binding to printed small molecules – biochemical, small-molecule microarray, 635/667 nm fluorescence, artefact control for SMM control-protein annotation, profiling panel (AID 1131).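 Note: z-score merges 667 nm fluorescence with per-spot signal-to-noise over triplicate slides.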 The note with it: fibrinogen-A647 binding fluorescence, higher = more signal.
Experiment [15] deals with Follistatin (Homo sapiens) (UniProt P19883). The experiment can be described thus: FST protein binding to printed compounds – biochemical, small-molecule microarray, 635/667 nm fluorescence, primary screen (AID 1132). Conditions: 635 nm fluorescence, higher = more signal.
Experiment [16] has as its target Fibroblast growth factor 2 (Homo sapiens) (UniProt P09038). The experiment can be described thus: basic fibroblast growth factor binding to printed compounds – biochemical, small-molecule microarray, 635/667 nm fluorescence, primary screen (AID 1133). The note with it: FGF2, fluorescence 635/667, higher = more signal.
A short description of experiment [17]: JC-1 mitochondrial potential readout, lung cancer cells – cell-based, A549, JC-1 fluorescence, basal, 24 h, 100 nL, profiling panel (AID 1138).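 Note: A549 lung adenocarcinoma cells under basal conditions with no added stimulus; test concentration not given here.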 Conditions: higher = more signal.
In experiment [18] the test system is Lefty1. As to the kind of experiment: Lefty1 protein binding to printed compounds – biochemical, small-molecule microarray, 635/667 nm fluorescence, primary screen (AID 1139). The note with it: fluorescence 635/667, higher = more signal.
In experiment [19] the test system is wheat germ agglutinin (Triticum aestivum), Alexa647-labelled. As to the kind of experiment: Alexa647-WGA lectin binding to printed small molecules – biochemical, small-molecule microarray, 635/667 nm fluorescence, artefact control for SMM control-protein annotation, profiling panel (AID 1140).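 Note: score merges 667 nm feature emission with signal to noise over triplicate slides.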 Conditions: WGA-A647 binding, 635 nm fluorescence, higher = more signal.

Experiment [20] addresses Luciferin 4-monooxygenase (Photinus pyralis) (UniProt P08659). The experiment can be described thus: inhibition of purified Photinus pyralis luciferase – biochemical, luminescence, purified enzyme, 2006 set, primary screen (AID 1141).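 Note: cell-free assay with purified firefly luciferase at 100 ng per well in PBS; test concentration not given here.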 Conditions: purified firefly luciferase, SteadyGlo luminescence, 30 min; higher = more signal, called active from +8 up or from −8 down.

Drawing on PubChem BioAssay, this text covers composite z-score, composite Z-score and z-score for 5 molecules.

SMILES strings stand for the structures. Activity calls are given as the source filed them.

Sequence of Albumin (Bos taurus) (P02769 whole entry, looked up): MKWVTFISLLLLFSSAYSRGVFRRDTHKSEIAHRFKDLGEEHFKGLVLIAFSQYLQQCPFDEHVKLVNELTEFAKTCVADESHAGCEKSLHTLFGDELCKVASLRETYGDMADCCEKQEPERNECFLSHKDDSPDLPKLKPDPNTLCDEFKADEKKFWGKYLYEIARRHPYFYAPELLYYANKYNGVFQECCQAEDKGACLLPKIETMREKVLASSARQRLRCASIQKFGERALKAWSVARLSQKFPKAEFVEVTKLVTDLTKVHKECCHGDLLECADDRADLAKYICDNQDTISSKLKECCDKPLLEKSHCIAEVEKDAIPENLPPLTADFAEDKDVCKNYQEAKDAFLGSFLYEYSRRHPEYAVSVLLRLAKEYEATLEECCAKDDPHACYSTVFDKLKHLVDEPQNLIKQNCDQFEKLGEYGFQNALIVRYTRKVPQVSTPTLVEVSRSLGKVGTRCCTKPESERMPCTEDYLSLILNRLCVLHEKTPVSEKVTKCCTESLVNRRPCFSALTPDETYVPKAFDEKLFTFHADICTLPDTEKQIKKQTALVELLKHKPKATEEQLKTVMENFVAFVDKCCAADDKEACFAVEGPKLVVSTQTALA
Sequence of Fibroblast growth factor 2 (Homo sapiens) (P09038 whole entry, looked up): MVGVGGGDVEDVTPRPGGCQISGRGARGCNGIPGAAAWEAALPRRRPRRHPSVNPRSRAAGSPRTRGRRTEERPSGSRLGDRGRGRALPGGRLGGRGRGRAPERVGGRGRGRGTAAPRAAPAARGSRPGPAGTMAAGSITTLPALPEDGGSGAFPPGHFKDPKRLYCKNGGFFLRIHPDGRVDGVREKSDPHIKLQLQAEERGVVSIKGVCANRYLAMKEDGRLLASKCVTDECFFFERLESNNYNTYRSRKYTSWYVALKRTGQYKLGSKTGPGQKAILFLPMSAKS
Sequence of Luciferin 4-monooxygenase (Photinus pyralis) (P08659 whole entry, looked up): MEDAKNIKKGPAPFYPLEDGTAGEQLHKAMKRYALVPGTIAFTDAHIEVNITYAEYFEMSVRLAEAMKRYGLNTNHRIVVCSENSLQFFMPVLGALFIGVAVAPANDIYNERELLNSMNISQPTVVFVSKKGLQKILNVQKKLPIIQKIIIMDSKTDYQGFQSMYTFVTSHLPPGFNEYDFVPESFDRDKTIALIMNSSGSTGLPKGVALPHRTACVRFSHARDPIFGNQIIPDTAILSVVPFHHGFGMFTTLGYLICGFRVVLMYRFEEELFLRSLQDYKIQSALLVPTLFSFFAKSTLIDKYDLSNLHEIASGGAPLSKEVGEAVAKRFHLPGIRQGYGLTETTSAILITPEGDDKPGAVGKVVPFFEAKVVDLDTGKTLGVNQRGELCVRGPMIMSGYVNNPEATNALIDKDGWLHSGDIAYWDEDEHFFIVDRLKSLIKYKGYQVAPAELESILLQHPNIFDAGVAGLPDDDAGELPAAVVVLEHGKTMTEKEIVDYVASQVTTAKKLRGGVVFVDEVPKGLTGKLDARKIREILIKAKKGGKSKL
Sequence of Focal adhesion kinase 1 (Homo sapiens) (Q05397 whole entry, looked up): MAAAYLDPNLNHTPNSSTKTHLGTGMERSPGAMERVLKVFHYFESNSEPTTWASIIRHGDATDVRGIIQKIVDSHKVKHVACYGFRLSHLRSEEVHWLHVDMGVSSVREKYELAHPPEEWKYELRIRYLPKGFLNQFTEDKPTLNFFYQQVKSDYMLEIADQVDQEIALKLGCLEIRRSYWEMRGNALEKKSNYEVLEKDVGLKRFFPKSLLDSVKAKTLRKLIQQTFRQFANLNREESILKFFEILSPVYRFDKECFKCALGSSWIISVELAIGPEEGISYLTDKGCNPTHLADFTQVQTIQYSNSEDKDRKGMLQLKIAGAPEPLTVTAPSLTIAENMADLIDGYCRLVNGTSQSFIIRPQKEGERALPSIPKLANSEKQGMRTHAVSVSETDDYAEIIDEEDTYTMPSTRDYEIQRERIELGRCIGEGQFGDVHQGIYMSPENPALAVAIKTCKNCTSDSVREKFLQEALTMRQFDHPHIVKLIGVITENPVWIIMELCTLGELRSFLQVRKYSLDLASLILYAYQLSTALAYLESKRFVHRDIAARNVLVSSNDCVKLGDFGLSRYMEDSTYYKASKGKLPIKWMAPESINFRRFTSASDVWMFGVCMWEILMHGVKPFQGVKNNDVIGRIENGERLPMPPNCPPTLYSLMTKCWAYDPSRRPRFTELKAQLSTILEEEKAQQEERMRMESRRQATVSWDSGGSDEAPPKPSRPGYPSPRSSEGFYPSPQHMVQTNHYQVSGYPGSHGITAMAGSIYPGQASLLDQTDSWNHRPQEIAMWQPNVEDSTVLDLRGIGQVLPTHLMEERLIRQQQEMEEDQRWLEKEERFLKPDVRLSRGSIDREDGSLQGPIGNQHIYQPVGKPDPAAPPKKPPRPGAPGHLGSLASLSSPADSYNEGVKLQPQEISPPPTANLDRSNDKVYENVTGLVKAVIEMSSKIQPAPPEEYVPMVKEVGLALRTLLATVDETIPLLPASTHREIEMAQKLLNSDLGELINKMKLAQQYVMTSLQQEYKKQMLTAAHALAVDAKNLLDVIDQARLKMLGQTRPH
Sequence of Follistatin (Homo sapiens) (P19883 whole entry, looked up): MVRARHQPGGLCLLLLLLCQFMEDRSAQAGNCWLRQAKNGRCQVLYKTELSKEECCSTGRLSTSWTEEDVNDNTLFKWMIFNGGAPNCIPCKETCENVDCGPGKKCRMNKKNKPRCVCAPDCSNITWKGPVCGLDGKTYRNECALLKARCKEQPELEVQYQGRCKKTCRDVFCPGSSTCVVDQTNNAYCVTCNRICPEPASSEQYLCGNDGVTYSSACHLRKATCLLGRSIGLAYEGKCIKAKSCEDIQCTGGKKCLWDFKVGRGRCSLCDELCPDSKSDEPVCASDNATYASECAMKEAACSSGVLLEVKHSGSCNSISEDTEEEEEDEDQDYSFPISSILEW
Sequence of Concanavalin-A (Canavalia ensiformis) (P02866 whole entry, looked up): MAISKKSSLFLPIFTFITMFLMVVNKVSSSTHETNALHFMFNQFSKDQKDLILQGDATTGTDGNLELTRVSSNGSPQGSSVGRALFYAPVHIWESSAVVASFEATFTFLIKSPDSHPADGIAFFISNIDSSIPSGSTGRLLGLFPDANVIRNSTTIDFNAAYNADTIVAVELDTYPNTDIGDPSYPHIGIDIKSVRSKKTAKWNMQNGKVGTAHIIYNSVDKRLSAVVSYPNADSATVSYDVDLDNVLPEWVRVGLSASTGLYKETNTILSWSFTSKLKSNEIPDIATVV

As for `COC(=O)[C@H](C)NC(=O)CCC1CC(OC(=O)NCc2cccc3ccccc23)CC2(CCCC(COC(=O)NCCCN3CCCC3=O)O2)O1` (stereo not given in full), the composite z-score in experiment [1] is 0.559; in experiment [3] it was 0.0485; in experiment [4] it was -0.132; in experiment [5] it was 0.378; in experiment [6], 0.519; in [7], 0.0377. The composite z-score in [8] is 1.32; in [9] it was 0.131; in experiment [10] it was 1.1; in experiment [11], 0.383; in [12], 1.11; in experiment [13], 0.926. Besides, the composite z-score came out at 0.821 in [14]; 0.413 in [15]; 0.0982 in experiment [16]; 1.23 in experiment [18]; 0.485 in [19]. Also, the composite Z-score in experiment [2] is -0.0448 (inactive). Besides, the z-score was -0.262 in [17] and 0.86 (inactive) in experiment [20].
As to `CCN1C(=O)[C@H]2[C@H]3[C@H](O)[C@H](O)CC(=NOC[C@@H](O)COCc4ccco4)[C@H]3CC[C@H]2C1=O`, the composite z-score in [1] is 0.532; in experiment [3], -0.18; in experiment [4], -0.16; in experiment [5], 0.093; in [6], -0.303; in [7], 0.0965. The composite z-score is 0.971 in [8]; 1.5 in experiment [9]; -1.26 in experiment [10]; -1.13 in experiment [11]; -0.516 in experiment [12]; 0.0699 in experiment [13]. Further, the composite z-score in experiment [14] is -0.554; in experiment [15], 1.39; in experiment [16] it was 1.66; in experiment [18], 1.55; in [19], -0.976. Moreover, in experiment [2], the composite Z-score was 0.525 (inactive). Moreover, the z-score was 0.0801 in experiment [17] and -0.941 (inactive) in [20].
Regarding `COc1ccc(OC[C@H]2CN3[C@@H](CC[C@@H](C)[C@@H]3c3ccc(Br)cc3)C(=O)O2)cc1`, the composite z-score in [1] is 0.197; in experiment [3], -0.25; in [4], -0.13; in experiment [5], -0.657; in experiment [6] it was -0.239; in experiment [7], 0.254. The composite z-score in experiment [8] was 0.592; in [9] it was 0.464; in experiment [10] it was 0.297; in experiment [11], 0.0994; in [12] it was -0.023; in [13] it was -0.305. The composite z-score in experiment [14] was -0.0163; in experiment [15] it was 0.385; in [16], 0.042; in experiment [18], 0.664; in experiment [19], -0.108. Further, the composite Z-score in experiment [2] is 0.281 (inactive). Moreover, the z-score in experiment [17] is -0.124; in experiment [20], -1.55 (inactive).
`C[C@@H](c1ccccc1)N1C(=O)[C@H]2[C@H]3[C@H](O)[C@H](O)CC(=NNC(=O)OCc4ccccc4)[C@@H]3CC[C@H]2C1=O`: the composite z-score in [1] was 0.517; in [3] it was -0.0647; in experiment [4], -0.148; in experiment [5], -0.191; in experiment [6], -0.231; in experiment [7], -0.723. Moreover, the composite z-score in experiment [8] is 0.723; in experiment [9] it was 1.45; in experiment [10], -0.569; in experiment [11], -0.23; in [12] it was -1.01; in [13], 0.37. Further, the composite z-score in experiment [14] is -0.864; in experiment [15], 1.43; in experiment [16], 1.66; in experiment [18], 1.39; in experiment [19] it was -0.212. Besides, in experiment [2], the composite Z-score is 0.581 (inactive). In addition, the z-score in experiment [17] was -0.383; in experiment [20], 0.574 (inactive).
`CC(=O)OC[C@H]1O[C@@H](ON=C(C)C)[C@H](OC(C)=O)[C@@H](OC(C)=O)[C@@H]1OC(C)=O`: the composite z-score in [1] was -0.727; in [3], -0.0178; in experiment [4] it was -0.0272; in experiment [5] it was -0.755; in [6], -0.775; in experiment [7], 0.694. For the same molecule, the composite z-score was -0.743 in [8]; -0.736 in experiment [9]; -1.09 in [10]; 0.759 in experiment [11]; -1.41 in experiment [12]; -0.242 in [13]. For the same molecule, the composite z-score in experiment [14] was -0.515; in [15], -1.27; in experiment [16], -0.109; in [18], -1.03; in experiment [19], -0.88. Besides, the composite Z-score in experiment [2] was -1.02 (inactive). Also, the z-score is -0.191 in [17] and 0.316 (inactive) in experiment [20].
